Results from PubChem BioAssay (EPA / NIEHS).
“And” between values parts separate entries of the source, which are not always exact repeats. Identical values can stand only once. Results filed as inconclusive are left out. Where a structure was tested more than once in an assay, its records may differ in their call. The source made the active and inactive calls. Rule for the calls, unless noted: active = hit-call score of the fitted dose curve at least 0.9, where 1 is the maximum; inconclusive = response in the unintended direction; inactive = score below 0.9.

How the values were obtained:
[1] = target: Peroxisome proliferator-activated receptor gamma (Homo sapiens) (UniProt P37231); test: NVS_NR_hPPARg: NovaScreen (NVS) Nuclear Receptor Binding Assay for human Peroxisome Proliferator-activated Receptor gamma (PPARg) (AID 2283370)
Peroxisome proliferator-activated receptor gamma (Homo sapiens), sequence (P37231 whole entry, looked up, the tested form may be a part): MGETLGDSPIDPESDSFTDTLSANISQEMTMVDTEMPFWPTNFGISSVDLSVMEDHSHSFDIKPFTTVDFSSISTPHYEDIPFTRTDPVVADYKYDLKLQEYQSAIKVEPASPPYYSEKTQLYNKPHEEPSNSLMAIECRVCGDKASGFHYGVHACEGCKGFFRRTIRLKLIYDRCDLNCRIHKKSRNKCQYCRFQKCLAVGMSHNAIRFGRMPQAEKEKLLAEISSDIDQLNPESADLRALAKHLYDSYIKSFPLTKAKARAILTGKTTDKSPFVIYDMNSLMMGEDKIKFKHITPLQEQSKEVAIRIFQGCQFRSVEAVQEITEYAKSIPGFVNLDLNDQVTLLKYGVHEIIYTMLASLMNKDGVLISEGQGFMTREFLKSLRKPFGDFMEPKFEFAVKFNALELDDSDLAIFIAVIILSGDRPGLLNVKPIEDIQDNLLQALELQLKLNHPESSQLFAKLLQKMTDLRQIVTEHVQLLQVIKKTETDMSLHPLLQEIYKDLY
Summary of the method: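 Chemicals were tested first in duplicate at 25 uM, then in concentration series if active. Binding to cell-free PPARg protein was measured by fluorescence polarization after 2 h, with loss of signal scored against DMSO.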

[2] = system: rat Norepinephrine Transporter (NET), gene 83511; test: NVS_TR_rNET: NovaScreen (NVS) Transporter Assay for rat Norepinephrine Transporter (NET) (AID 2283373)
Summary of the method: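 Competitive radioligand displacement at the rat NET using forebrain membrane preparations, 1 h incubation, filter-based scintillation readout. Primary testing in duplicate at a single 25 uM concentration; confirmed actives retested across concentrations.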

[3] = target: human Norepinephrine Transporter (NET), SLC6A2 (gene 6530) (UniProt P23975); test: NVS_TR_hNET: NovaScreen (NVS) Transporter Assay for human Norepinephrine Transporter (NET) (AID 2283377);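 note: cell-free membrane protein extracted from CHO cells expressing human NET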;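 for AC50: displacement of radioligand from human NET seen as loss of scintillation signal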
human Norepinephrine Transporter (NET), SLC6A2 (gene 6530), sequence (P23975 whole entry, looked up): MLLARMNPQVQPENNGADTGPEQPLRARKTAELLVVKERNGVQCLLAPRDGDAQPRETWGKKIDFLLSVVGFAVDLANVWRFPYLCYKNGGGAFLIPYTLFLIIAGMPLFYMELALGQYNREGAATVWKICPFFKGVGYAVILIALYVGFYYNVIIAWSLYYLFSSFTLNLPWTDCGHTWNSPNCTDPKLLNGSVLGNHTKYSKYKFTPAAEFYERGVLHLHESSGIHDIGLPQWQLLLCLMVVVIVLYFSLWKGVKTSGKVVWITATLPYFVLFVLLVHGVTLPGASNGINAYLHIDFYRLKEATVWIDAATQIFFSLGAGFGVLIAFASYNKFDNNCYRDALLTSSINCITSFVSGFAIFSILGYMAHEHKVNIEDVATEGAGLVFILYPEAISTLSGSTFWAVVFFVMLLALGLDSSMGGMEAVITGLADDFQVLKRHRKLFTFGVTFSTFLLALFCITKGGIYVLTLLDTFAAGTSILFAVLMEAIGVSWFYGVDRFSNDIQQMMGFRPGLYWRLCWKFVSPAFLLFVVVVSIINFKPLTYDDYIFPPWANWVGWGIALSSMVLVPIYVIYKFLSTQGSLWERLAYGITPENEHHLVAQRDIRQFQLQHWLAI
Summary of the method: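 Single-concentration duplicate screen at 25 uM, then concentration-response for actives; displacement of specific radioligand from human NET in CHO membrane extracts, filter-based scintillation detection at 1 h relative to DMSO.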

[4] = target: Estrogen receptor beta (Homo sapiens) (UniProt Q92731); test: OT_ER_ERbERb_1440: Odyssey Thera (OT) 24-hour HEK293T Protein-Complementation Assay for Estrogen Receptor-beta/-beta Homodimer (AID 2283380);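 note: fluorescence gain from ER beta LBD homodimer complementation read by laser scanning cytometry; scored as signal increase over DMSO baseline for both agonists and antagonists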
Estrogen receptor beta (Homo sapiens), sequence (Q92731 whole entry, looked up, the tested form may be a part): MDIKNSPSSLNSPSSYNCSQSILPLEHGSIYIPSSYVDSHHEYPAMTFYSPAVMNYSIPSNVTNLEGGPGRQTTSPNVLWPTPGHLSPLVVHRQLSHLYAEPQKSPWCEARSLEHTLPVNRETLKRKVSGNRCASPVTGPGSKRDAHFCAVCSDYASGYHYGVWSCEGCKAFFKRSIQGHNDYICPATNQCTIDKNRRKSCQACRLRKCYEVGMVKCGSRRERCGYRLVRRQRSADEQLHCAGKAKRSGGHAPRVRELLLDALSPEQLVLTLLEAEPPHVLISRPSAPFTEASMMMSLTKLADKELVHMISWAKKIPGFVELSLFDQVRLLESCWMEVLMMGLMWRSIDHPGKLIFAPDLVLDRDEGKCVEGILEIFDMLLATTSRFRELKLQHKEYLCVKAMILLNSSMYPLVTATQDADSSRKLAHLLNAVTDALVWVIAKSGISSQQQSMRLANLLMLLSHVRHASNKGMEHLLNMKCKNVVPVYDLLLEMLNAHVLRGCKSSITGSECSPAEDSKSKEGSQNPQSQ
Summary of the method: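 Fluorescence increase, nuclear for agonists or whole-cell for antagonists, relative to DMSO vehicle, quantified by laser scanning cytometer after fixation and Draq5 staining. Readout from 24 h treatment of HEK293T cells carrying complementation-paired ER beta LBD (aa 310-547).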

[5] = target: Estrogen receptor (Homo sapiens) (UniProt P03372); test: OT_ERa_GFPERaERE_0480: Odyssey Thera (OT) 8-hour HeLa Transcription Induction Assay for Estrogen Receptor (AID 2283381; active = hit-call score of the fitted dose curve at least 0.9, where 1 is the maximum; inactive = score below 0.9)
Estrogen receptor (Homo sapiens), sequence (P03372 whole entry, looked up): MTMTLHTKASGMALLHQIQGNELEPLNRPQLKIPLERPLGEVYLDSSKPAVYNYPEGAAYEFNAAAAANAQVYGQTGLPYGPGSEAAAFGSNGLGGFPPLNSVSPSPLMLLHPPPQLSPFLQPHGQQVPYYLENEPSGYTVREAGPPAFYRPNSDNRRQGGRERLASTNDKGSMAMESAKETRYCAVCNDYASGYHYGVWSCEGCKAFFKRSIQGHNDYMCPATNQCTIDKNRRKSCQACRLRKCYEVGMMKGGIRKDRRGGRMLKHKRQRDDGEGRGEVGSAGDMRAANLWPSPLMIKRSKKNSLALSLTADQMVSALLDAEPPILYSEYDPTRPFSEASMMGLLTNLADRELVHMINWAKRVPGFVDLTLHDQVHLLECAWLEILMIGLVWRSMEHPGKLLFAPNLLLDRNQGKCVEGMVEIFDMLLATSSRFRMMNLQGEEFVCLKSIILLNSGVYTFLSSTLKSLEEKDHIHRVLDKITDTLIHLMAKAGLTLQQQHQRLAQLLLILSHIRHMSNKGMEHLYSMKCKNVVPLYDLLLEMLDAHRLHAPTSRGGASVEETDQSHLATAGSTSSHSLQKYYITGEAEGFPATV
Summary of the method: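 An 8 h HeLa transcription-induction format with a GFP reporter under ERE control, read by fluorescence microscopy; single endpoint fitted positively with DMSO as baseline.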

[6] = target: Estrogen receptor (Homo sapiens) (UniProt P03372); test: OT_ERa_GFPERaERE_0120: Odyssey Thera (OT) 2-hour HeLa Transcription Induction Assay for Estrogen Receptor (AID 2283382)
Summary of the method: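 Two-hour compound treatment of HeLa cells preceded microscopy imaging of an inducible fluorescent reporter. Image-based quantification gave one endpoint, analysed for signal increase relative to DMSO controls.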

[7] = target: Retinoic acid receptor RXR-alpha (Homo sapiens) (UniProt P19793); test: OT_NURR1_NURR1RXRa_0480: Odyssey Thera (OT) 8-hour HEK293T Protein Complementation Assay for Nurr1/retinoid X receptor (RXR) (AID 2283385)
Summary of the method: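 Gain in fluorescent complementation signal over DMSO, measured 8 hours after chemical dosing of human kidney HEK293T cells, indicated enhanced Nurr1–RXRα association.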

[8] = target: Retinoic acid receptor RXR-alpha (Homo sapiens) (UniProt P19793); test: OT_NURR1_NURR1RXRa_1440: Odyssey Thera (OT) 24-hour HEK293T Protein Complementation Assay for Nurr1/retinoid X receptor (RXR) (AID 2283386)
Summary of the method: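 Cell-based binding reporter: HEK293T cells, 24 h exposure, fluorescence-detected fragment complementation, DMSO as baseline.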

[9] = target: Peroxisome proliferator-activated receptor gamma (Homo sapiens) (UniProt P37231); test: OT_PPARg_PPARgSRC1_0480: Odyssey Thera (OT) 8-hour Protein-Complementation Assay for Peroxisome Proliferator-activated Receptor Gamma / SRC-1 Co-activator (AID 2283387);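 note: nuclear to cytoplasmic split Venus YFP fluorescence ratio reporting PPARg SRC-1 interaction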
Summary of the method: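 Read-out: 488 nm N/C fluorescence ratio from complemented Venus YFP fragments, ≥350 cells per image, gain-of-signal fitted against DMSO baseline. Fusions of PPARg/SRC-1 with IFP1/IFP2 expressed transiently in HEK293T; compounds applied 8 h.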

[10] = CEETOX_H295R_OHPREG: CeeTox H295R High-throughput Steroidogenesis Assay for OH-Pregnenolone (OHPREG) (AID 2283434; active = hit-call score of the fitted dose curve at least 0.9, where 1 is the maximum; inactive = score below 0.9); details: actives raise or lower the signal
Summary of the method: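 Secreted 17alpha-hydroxypregnenolone measured by HPLC-MS/MS after liquid-liquid extraction. Human adrenal H295R cells received 48 h forskolin (10 uM) stimulation before 48 h chemical exposure at 0.1% final DMSO; MTT viability in same wells; bidirectional fit against DMSO.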

[11] = target: human Serotonin Transporter (SERT), SLC6A4 (gene 6532) (UniProt P31645); test: NVS_TR_hSERT: NovaScreen (NVS) Transporter Assay for human Serotonin Transporter (SERT) (AID 2283372)
human Serotonin Transporter (SERT), SLC6A4 (gene 6532), sequence (P31645 whole entry, looked up): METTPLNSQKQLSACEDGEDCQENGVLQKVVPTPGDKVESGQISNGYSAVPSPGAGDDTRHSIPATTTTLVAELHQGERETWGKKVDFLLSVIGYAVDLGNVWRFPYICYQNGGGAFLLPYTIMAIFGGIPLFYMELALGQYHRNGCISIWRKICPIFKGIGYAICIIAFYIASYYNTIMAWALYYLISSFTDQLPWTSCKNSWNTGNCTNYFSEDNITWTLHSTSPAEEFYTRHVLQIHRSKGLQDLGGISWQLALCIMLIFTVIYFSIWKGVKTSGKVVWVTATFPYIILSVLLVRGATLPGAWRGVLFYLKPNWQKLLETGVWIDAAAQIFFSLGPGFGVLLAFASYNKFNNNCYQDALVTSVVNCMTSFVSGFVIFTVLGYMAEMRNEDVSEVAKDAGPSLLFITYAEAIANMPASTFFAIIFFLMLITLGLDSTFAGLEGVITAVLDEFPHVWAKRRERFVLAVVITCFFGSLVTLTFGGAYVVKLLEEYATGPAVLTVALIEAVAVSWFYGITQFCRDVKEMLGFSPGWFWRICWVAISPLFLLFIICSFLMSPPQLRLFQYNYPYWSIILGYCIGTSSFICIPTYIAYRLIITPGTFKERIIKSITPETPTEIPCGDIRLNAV
Summary of the method: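 Human platelet membrane preparation; displacement of radioligand from serotonin transporter measured after 1 h by filtration and scintillation counting. Single 25 uM duplicate screen, then concentration series for actives, with DMSO as negative baseline.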

[12] = target: rat Serotonin Transporter (SERT), Slc6a4 (gene 25553) (UniProt P31652); test: NVS_TR_rSERT: NovaScreen (NVS) Transporter Assay for rat Serotonin Transporter (SERT) (AID 2283375)
rat Serotonin Transporter (SERT), Slc6a4 (gene 25553), sequence (P31652 whole entry, looked up): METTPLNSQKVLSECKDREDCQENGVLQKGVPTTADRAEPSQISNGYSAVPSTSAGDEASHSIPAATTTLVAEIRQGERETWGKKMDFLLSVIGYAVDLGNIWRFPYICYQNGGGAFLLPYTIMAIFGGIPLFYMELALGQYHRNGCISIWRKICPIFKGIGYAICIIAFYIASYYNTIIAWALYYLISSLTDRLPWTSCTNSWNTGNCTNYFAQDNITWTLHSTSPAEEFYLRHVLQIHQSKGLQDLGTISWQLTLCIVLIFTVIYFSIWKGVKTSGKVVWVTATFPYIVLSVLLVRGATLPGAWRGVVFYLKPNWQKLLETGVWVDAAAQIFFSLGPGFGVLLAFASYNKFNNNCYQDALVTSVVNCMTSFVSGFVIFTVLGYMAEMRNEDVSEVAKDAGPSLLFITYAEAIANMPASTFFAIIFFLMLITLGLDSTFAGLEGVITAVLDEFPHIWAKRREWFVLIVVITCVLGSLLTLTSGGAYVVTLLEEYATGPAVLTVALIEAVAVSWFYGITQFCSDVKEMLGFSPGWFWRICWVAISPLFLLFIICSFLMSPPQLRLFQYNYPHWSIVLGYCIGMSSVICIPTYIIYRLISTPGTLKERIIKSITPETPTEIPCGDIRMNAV
Summary of the method: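 Filtration-based radiodetection quantified loss of specific radioligand binding in rat forebrain membranes after 1 hour of chemical exposure, relative to DMSO. Chemicals were first tested in duplicate at 25 uM.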

[13] = target: human Dopamine Transporter (DAT), SLC6A3 (gene 6531) (UniProt Q01959); test: NVS_TR_hDAT: NovaScreen (NVS) Transporter Assay for human Dopamine Transporter (DAT) (AID 2283374);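 note: activity means loss of bound radioligand signal relative to DMSO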
human Dopamine Transporter (DAT), SLC6A3 (gene 6531), sequence (Q01959 whole entry, looked up): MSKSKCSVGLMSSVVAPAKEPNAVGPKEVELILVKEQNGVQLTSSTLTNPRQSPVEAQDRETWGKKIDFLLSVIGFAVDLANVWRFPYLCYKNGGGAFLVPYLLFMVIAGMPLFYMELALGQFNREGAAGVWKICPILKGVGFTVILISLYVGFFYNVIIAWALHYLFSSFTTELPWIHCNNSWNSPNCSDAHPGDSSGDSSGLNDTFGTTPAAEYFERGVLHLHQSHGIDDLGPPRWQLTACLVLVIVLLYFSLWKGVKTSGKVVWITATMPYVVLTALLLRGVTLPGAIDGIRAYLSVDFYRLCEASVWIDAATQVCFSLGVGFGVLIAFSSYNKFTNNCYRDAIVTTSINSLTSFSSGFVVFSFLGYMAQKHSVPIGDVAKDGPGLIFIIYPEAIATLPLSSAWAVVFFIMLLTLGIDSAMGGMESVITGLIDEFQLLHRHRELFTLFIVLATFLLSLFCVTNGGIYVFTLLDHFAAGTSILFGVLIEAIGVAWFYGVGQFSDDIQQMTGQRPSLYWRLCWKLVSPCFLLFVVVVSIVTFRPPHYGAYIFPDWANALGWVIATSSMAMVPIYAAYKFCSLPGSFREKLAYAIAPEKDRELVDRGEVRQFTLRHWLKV
Summary of the method: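 Duplicate single-point screening at 25 uM preceded concentration-series follow-up of actives. Binding was measured by competitive displacement of a radioligand from DAT protein, filter-counted by scintillation 1 h after dosing. Decrease relative to DMSO taken as activity.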

[14] = target: Norway rat Vesicular Monoamine Transporter (VMAT2), neurotransmitter transporter, Slc18a2 (gene 25549) (UniProt Q01827); test: NVS_TR_rVMAT2: NovaScreen (NVS) Transporter Assay for Norway rat Vesicular Monoamine Transporter (VMAT2), neurotransmitter transporter (AID 2283376);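 note: actives lower the bound radioligand signal below the DMSO level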
Summary of the method: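 Using rat forebrain membranes, specific radioligand binding to VMAT2 was measured by filtration and scintillation counting after 1 hour. Chemicals screened at 25 uM in duplicate, actives retested in concentration series, DMSO baseline.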

[15] = target: mouse Estrogen Receptor alpha (Era), Esr1 (gene 13982) (UniProt P19785); test: NVS_NR_mERa: NovaScreen (NVS) Nuclear Receptor Binding Assay for mouse Estrogen Receptor alpha (Era) (AID 2283378);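 note: hit means loss of bound radioligand signal relative to DMSO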
mouse Estrogen Receptor alpha (Era), Esr1 (gene 13982), sequence (P19785 whole entry, looked up): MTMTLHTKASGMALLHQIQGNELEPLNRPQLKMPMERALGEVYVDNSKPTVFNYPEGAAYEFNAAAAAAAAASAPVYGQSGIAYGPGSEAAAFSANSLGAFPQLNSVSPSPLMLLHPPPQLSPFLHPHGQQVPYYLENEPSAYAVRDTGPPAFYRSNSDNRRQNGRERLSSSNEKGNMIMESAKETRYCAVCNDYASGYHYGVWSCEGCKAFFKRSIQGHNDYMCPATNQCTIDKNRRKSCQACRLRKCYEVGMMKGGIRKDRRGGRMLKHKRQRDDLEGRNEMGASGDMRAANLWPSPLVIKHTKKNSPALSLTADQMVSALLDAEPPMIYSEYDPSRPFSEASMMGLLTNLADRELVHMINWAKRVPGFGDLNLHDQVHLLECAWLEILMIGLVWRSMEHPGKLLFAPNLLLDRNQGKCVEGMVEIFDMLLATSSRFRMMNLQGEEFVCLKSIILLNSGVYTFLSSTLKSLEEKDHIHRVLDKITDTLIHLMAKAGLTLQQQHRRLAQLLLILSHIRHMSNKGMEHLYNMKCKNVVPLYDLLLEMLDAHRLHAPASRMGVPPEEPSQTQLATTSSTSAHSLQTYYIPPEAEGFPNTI
Summary of the method: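 Extracted mouse Era incubated with tritiated or iodinated radioligand plus test chemical, 18 h. Bound fraction separated on filters, counted by scintillation. DMSO = negative control/baseline; duplicate single-point at 25 uM, then concentration-response follow-up.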

[16] = target: Bile acid receptor (Homo sapiens) (UniProt Q96RI1); test: OT_FXR_FXRSRC1_0480: Odyssey Thera (OT) 8-hour HEK293T Protein-Complementation Assay for Farnesoid X receptor/SRC-1 Co-activator (AID 2283383)
Summary of the method: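 Readings were taken 8 h after dosing HEK293T cells in a split-reporter complementation format pairing FXR with SRC-1. Increased fluorescence relative to DMSO-treated wells defined activity.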

[17] = target: Bile acid receptor (Homo sapiens) (UniProt Q96RI1); test: OT_FXR_FXRSRC1_1440: Odyssey Thera (OT) 24-hour HEK293T Protein-Complementation Assay for Farnesoid X receptor/SRC-1 Co-activator (AID 2283384)
Summary of the method: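 Single endpoint, analysed for increased fluorescence against DMSO controls. HEK293T cells carrying FXR and SRC-1 linked to complementary reporter halves were exposed to chemicals for 24 h before reading.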

[18] = CEETOX_H295R_11DCORT: CeeTox H295R High-throughput Steroidogenesis Assay for 11-Deoxycortisol (11DCORT) (AID 2283432; active = hit-call score of the fitted dose curve at least 0.9, where 1 is the maximum; inactive = score below 0.9;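 for AC50: 11-deoxycortisol secreted into the medium measured by LC-MS/MS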); details: actives raise or lower the signal
Summary of the method: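 H295R cells; 10 uM forskolin prestim 48 h; compound in 0.1% DMSO 48 h; media extracted with MTBE; 11-deoxycortisol by LC-MS/MS, 7-point standard curve; gain/loss vs DMSO baseline; viability by MTT in same wells.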

[19] = target: Agonist Androgen Response Element (ARE), AR (gene 367) (UniProt P10275); test: OT_AR_ARELUC_AG_1440: Odyssey Thera (OT) 24-hour CHO-K1 Luciferase Assay for Agonist Androgen Response Element (ARE) (AID 2283379)
Summary of the method: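 Readout: luciferase bioluminescence from CHO-K1 ARE-luc cells, measured 24 h post-dosing; agonism = increased mean luminescence vs DMSO controls, fitted in positive direction.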

[20] = target: Peroxisome proliferator-activated receptor gamma (Homo sapiens) (UniProt P37231); test: OT_PPARg_PPARgSRC1_1440: Odyssey Thera (OT) 24-hour Protein-Complementation Assay for Peroxisome Proliferator-activated Receptor Gamma/ SRC-1 Co-activator (AID 2283388);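 note: nuclear to cytoplasmic ratio of reconstituted Venus YFP fluorescence in fixed imaged cells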
Summary of the method: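 Protein-fragment complementation between PPARg and coactivator SRC-1 was measured by fluorescence imaging in transiently transfected HEK293T cells after 24 h treatment. Signal was quantified as N/C ratio in the 488 nm channel, with DMSO as negative control.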

Measured: AC50

Oc1ccccc1-c1ccccc1
inactive: [1] | [2] | [4] | [5] | [6] | [7] | [8] | [9] | [10]
active: [3] 15 µM

COc1nc(C)nc(NC(=O)NS(=O)(=O)c2ccccc2CCC(F)(F)F)n1
inactive: [1] | [11] | [12]

COc1ccc(C(c2ccc(OC)cc2)C(Cl)(Cl)Cl)cc1
inactive: [1] | [13] | [14] | [3] | [7] | [8] | [9]
active: [15] 3.48 µM | [4] 4.01 µM and 3.74 µM and 3.97 µM | [5] 3.09 µM and 3.24 µM and 3.47 µM | [6] 2.7 µM and 2.88 µM and 2.66 µM | [16] 32.1 µM and 35 µM and 27 µM | [17] 30.4 µM and 35.6 µM and 28.4 µM | [7] 66 µM

COc1nc(NC(C)C)nc(NC(C)C)n1
inactive: [11] | [12] | [4] | [5] | [6] | [16] | [8] | [9] | [18] | [10]

CCCC1COC(Cn2cncn2)(c2ccc(Cl)cc2Cl)O1 (configuration not stated)
inactive: [1] | [19] | [5] | [6] | [16] | [9] | [20] | [18] | [10]

N#Cc1nn(-c2c(Cl)cc(C(F)(F)F)cc2Cl)c(N)c1S(=O)C(F)(F)F (configuration not stated)
inactive: [1] | [19] | [4] | [5] | [6] | [7] | [8] | [9]
active: [16] 35 µM | [17] 33 µM

C=CC1(C)OC(=O)N(c2cc(Cl)cc(Cl)c2)C1=O (configuration not stated)
active: [15] 10.1 µM | [6] 50 µM | [17] 34.2 µM | [18] 25.6 µM
inactive: [1] | [15] | [4] | [5] | [6] | [16] | [17] | [7] | [8] | [9] | [20] | [10]

CON(C)C(=O)Nc1ccc(Cl)c(Cl)c1
active: [13] 13.4 µM | [3] 25 µM
inactive: [1] | [3] | [15] | [5] | [6] | [7] | [8] | [9] | [18] | [10]

Cc1c(F)c(F)c(COC(=O)C2C(/C=C(\Cl)C(F)(F)F)C2(C)C)c(F)c1F (configuration not stated)
inactive: [4] | [5] | [6] | [16] | [17] | [7] | [9] | [18] | [10]
active: [13] 8.33 µM

CNC(=S)S
inactive: [4] | [5] | [6] | [8] | [9] | [20] | [18] | [10]

N#CC(CCc1ccc(Cl)cc1)(Cn1cncn1)c1ccccc1 (configuration not stated)
active: [13] 7.06 µM
inactive: [19] | [4] | [5] | [6] | [9] | [18] | [10]

CC(C)Oc1cc(-n2nc(C(C)(C)C)oc2=O)c(Cl)cc1Cl
inactive: [19] | [4] | [5] | [6] | [7] | [8] | [9] | [18]
active: [16] 29.5 µM | [17] 58.7 µM | [7] 50 µM | [8] 74.7 µM | [10] 0.951 µM

CCCCNC(=O)n1c(NC(=O)OC)nc2ccccc21
inactive: [2] | [19] | [4] | [5] | [6] | [16] | [17] | [9] | [20] | [18] | [10]

CCOC(=O)C(Cl)Cc1cc(-n2nc(C)n(C(F)F)c2=O)c(F)cc1Cl (configuration not stated)
active: [16] 22.4 µM | [7] 12.7 µM
inactive: [14] | [5] | [6] | [17] | [7] | [8] | [9] | [18] | [10]

CC(Oc1ccc(Cl)cc1Cl)C(=O)O (configuration not stated)
inactive: [5] | [6] | [16] | [7] | [8] | [9]

CCON=C(CC)C1=C(O)CC(c2c(C)cc(C)cc2C)CC1=O (configuration not stated)
inactive: [19] | [5] | [6] | [16] | [17] | [7] | [8] | [9] | [18] | [10]

COC(=O)N(OC)c1ccccc1COc1ccn(-c2ccc(Cl)cc2)n1
inactive: [4] | [5] | [6] | [7] | [8] | [9]
active: [16] 1.54 µM | [17] 1.45 µM

CNC(=O)ON=CC(C)(C)SC
inactive: [5] | [6] | [16] | [17] | [7] | [8] | [9]

CC1COC(Cn2cncn2)(c2ccc(Oc3ccc(Cl)cc3)cc2Cl)O1 (configuration not stated)
active: [13] 2.93 µM | [3] 12 µM | [16] 11.2 µM | [7] 11.4 µM
inactive: [14] | [4] | [5] | [6] | [9] | [18] | [10]
